Measurements published in PubChem BioAssay (EPA / NIEHS).
Calls of active or inactive are those of the source. How the source made its calls: active means hit-call score of the fitted dose curve at least 0.9, where 1 is the maximum; inactive means score below 0.9.

How the values were obtained:
[1] = read-out: Cytochrome P450 (CYP1A1), CYP1A1 (gene 1543); assay: LTEA_HepaRG_CYP1A1: Life Technologies and Expression Analysis (LTEA) Assay for Cytochrome P450 (CYP1A1) using HepaRG (AID 2283454); settings: mRNA level, 48 h; actives raise or lower the signal
In short: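 Differentiated human HepaRG cells, after 48 h plating, exposed in duplicate for 48 h in serum-free induction medium to 8 half-log concentrations up to 100 uM in 0.5% DMSO. CYP1A1 mRNA by qRT-PCR, normalized to ACTB/GAPDH/POLR2A; bidirectional fit versus DMSO.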

[2] = read-out: CFLAR gene, CFLAR (gene 8837); assay: LTEA_HepaRG_CFLAR: Life Technologies and Expression Analysis (LTEA) Assay for CFLAR gene using HepaRG (AID 2283455); settings: mRNA level, 48 h; actives raise or lower the signal
In short: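 HepaRG cells were plated for 48 h, switched to serum-free induction medium, then exposed in duplicate for 48 h to 8 concentrations (top 100 uM, half-log steps, 0.5% DMSO). CFLAR mRNA was measured by qRT-PCR, normalized to ACTB, GAPDH and POLR2A.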

[3] = CEETOX_H295R_TESTO: CeeTox H295R High-throughput Steroidogenesis Assay for Testosterone (TESTO) (AID 2283457); settings: actives raise or lower the signal
In short: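 H295R adrenal cells, passage ≤10, exposed to chemicals for 48 h. Testosterone in medium measured by MTBE extraction and HPLC-MS/MS against a 7-point standard curve. Bidirectional fit versus DMSO; MTT viability checked in the same wells.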

[4] = read-out: growth arrest and DNA damage 45 (GADD45A), GADD45A (gene 1647); assay: LTEA_HepaRG_GADD45A: Life Technologies and Expression Analysis (LTEA) Assay for growth arrest and DNA damage 45 (GADD45A) using HepaRG (AID 2283458); settings: mRNA level, 48 h; actives raise or lower the signal
In short: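 Human HepaRG liver cells are treated in duplicate for 48 h with chemicals in 0.5% DMSO, highest concentration 100 uM. Expression is read by qRT-PCR and analyzed in both directions against vehicle.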

[5] = read-out: ABC Transporter (ABCB1), ABCB1 (gene 5243); assay: LTEA_HepaRG_ABCB1: Life Technologies and Expression Analysis (LTEA) Assay for ABC Transporter (ABCB1) using HepaRG (AID 2283460); settings: mRNA level, 48 h; actives raise or lower the signal
In short: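 Differentiated human HepaRG cells, plated 48 h then switched to serum-free induction medium, were exposed in duplicate to eight half-log concentrations up to 100 uM in 0.5% DMSO for 48 h. ABCB1 mRNA was measured by TaqMan qRT-PCR, normalized to ACTB/GAPDH/POLR2A.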

[6] = read-out: growth arrest and DNA damage 45 (GADD45B), GADD45B (gene 4616); assay: LTEA_HepaRG_GADD45B: Life Technologies and Expression Analysis (LTEA) Assay for growth arrest and DNA damage 45 (GADD45B) using HepaRG (AID 2283461); settings: mRNA level, 48 h; actives raise or lower the signal
In short: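 Differentiated human HepaRG cells in serum-free induction medium exposed 48 h in duplicate to eight concentrations, top 100 uM, half-log steps, 0.5% DMSO. GADD45B mRNA by TaqMan qRT-PCR, normalized to ACTB, GAPDH, POLR2A; bidirectional fit versus DMSO.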

[7] = read-out: ABC Transporter (ABCC3), ABCC3 (gene 8714); assay: LTEA_HepaRG_ABCC3: Life Technologies and Expression Analysis (LTEA) Assay for ABC Transporter (ABCC3) using HepaRG (AID 2283462); settings: mRNA level, 48 h; actives raise or lower the signal
In short: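 Differentiated human HepaRG cells exposed 48 h in serum-free induction medium, 0.5% DMSO vehicle, 8-point half-log series to 100 uM in duplicate. ABCC3 mRNA by qRT-PCR, normalised to ACTB, GAPDH, POLR2A; bidirectional fit vs DMSO.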

[8] = read-out: ABC Transporter (ABCB11), ABCB11 (gene 8647); assay: LTEA_HepaRG_ABCB11: Life Technologies and Expression Analysis (LTEA) Assay for ABC Transporter (ABCB11) using HepaRG (AID 2283463); settings: mRNA level, 48 h; actives raise or lower the signal
In short: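 Differentiated human HepaRG cells were exposed for 48 h in serum-free induction medium to eight half-log concentrations up to 100 uM in 0.5% DMSO. ABCB11 mRNA was quantified by qRT-PCR, normalized to ACTB, GAPDH and POLR2A, and fitted bidirectionally versus DMSO.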

[9] = read-out: ABC Transporter (ABCC2), ABCC2 (gene 1244); assay: LTEA_HepaRG_ABCC2: Life Technologies and Expression Analysis (LTEA) Assay for ABC Transporter (ABCC2) using HepaRG (AID 2283464); settings: mRNA level, 48 h; actives raise or lower the signal
In short: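 Differentiated HepaRG cells in serum-free induction medium exposed 48 h to eight half-log concentrations up to 100 uM, 0.5% DMSO, in duplicate. ABCC2 mRNA measured by qRT-PCR (TaqMan, Fluidigm), normalized to ACTB, GAPDH and POLR2A. Fitted in both directions against DMSO.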

[10] = read-out: Broad substrate specificity ATP-binding cassette transporter ABCG2 (Homo sapiens) (UniProt Q9UNQ0); assay: LTEA_HepaRG_ABCG2: Life Technologies and Expression Analysis (LTEA) Assay for ABC Transporter (ABCG2) using HepaRG (AID 2283465); settings: mRNA level, 48 h; actives raise or lower the signal
In short: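 Differentiated HepaRG cells in serum-free induction medium were exposed for 48 h, in duplicate, to eight half-log concentrations up to 100 uM in 0.5% DMSO. ABCG2 mRNA was measured by TaqMan qRT-PCR, normalized to ACTB, GAPDH and POLR2A, and fitted bidirectionally versus DMSO.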

[11] = read-out: Peroxisomal acyl-coenzyme A oxidase 1 (ACOX1) gene, ACOX1 (gene 51); assay: LTEA_HepaRG_ACOX1: Life Technologies and Expression Analysis (LTEA) Assay for Peroxisomal acyl-coenzyme A oxidase 1 (ACOX1) gene using HepaRG (AID 2283467); settings: mRNA level, 48 h; actives raise or lower the signal
In short: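 Differentiated human HepaRG cells were exposed in duplicate for 48 h in serum-free induction medium to eight half-log concentrations up to 100 uM in 0.5% DMSO. ACOX1 mRNA was then quantified by TaqMan qRT-PCR, normalized to ACTB, GAPDH and POLR2A.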

[12] = read-out: Alkaline Phosphatase, Placental (ALPP) gene, ALPP (gene 250); assay: LTEA_HepaRG_ALPP: Life Technologies and Expression Analysis (LTEA) Assay for Alkaline Phosphatase, Placental (ALPP) gene using HepaRG (AID 2283468); settings: mRNA level, 48 h; actives raise or lower the signal
In short: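 HepaRG cells plated 48 h, then exposed in duplicate for 48 h in serum-free induction medium to 8-point half-log series from 100 uM in 0.5% DMSO. ALPP mRNA by TaqMan qRT-PCR, normalized to ACTB/GAPDH/POLR2A; bidirectional fit versus DMSO.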

[13] = read-out: Bcl-2 (BAD) gene, BAD (gene 572); assay: LTEA_HepaRG_BAD: Life Technologies and Expression Analysis (LTEA) Assay for Bcl-2 (BAD) gene using HepaRG (AID 2283469); settings: mRNA level, 48 h; actives raise or lower the signal
In short: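 Differentiated human HepaRG cells in serum-free induction medium were exposed in duplicate for 48 h to eight concentrations (top 100 uM, half-log steps, 0.5% DMSO). BAD mRNA was quantified by qRT-PCR normalised to ACTB, GAPDH and POLR2A, with bidirectional fitting versus DMSO.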

[14] = read-out: Bcl-2 (BAX) gene, BAX (gene 581); assay: LTEA_HepaRG_BAX: Life Technologies and Expression Analysis (LTEA) Assay for Bcl-2 (BAX) gene using HepaRG (AID 2283470); settings: mRNA level, 48 h; actives raise or lower the signal
In short: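 Concentration-response endpoint fitted in both directions relative to 0.5% DMSO vehicle. Human HepaRG cultures receive test chemicals for 48 h at up to 100 uM; BAX mRNA is quantified by qRT-PCR against housekeeping genes.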

[15] = read-out: adenosine kinase (ADK) gene, ADK (gene 132); assay: LTEA_HepaRG_ADK: Life Technologies and Expression Analysis (LTEA) Assay for adenosine kinase (ADK) gene using HepaRG (AID 2283471); settings: mRNA level, 48 h; actives raise or lower the signal
In short: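 ADK expression quantified by qRT-PCR, normalised to three housekeeping genes, after 48 h exposure of HepaRG cells to eight concentrations (top 100 uM, half-log steps, duplicate, 0.5% DMSO). Up- or down-regulation fitted relative to vehicle.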

[16] = read-out: Alpha-fetoprotein (AFP) gene, AFP (gene 174); assay: LTEA_HepaRG_AFP: Life Technologies and Expression Analysis (LTEA) Assay for Alpha-fetoprotein (AFP) gene using HepaRG (AID 2283472); settings: mRNA level, 48 h; actives raise or lower the signal
In short: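 After a 48 h plating period, cells are moved to serum-free induction medium and dosed in duplicate (100 uM maximum, half-log dilutions, 0.5% DMSO) for another 48 h. Total RNA goes to TaqMan qRT-PCR; AFP signal is housekeeping-normalized.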

[17] = read-out: BCL2L11 (gene 10018); assay: LTEA_HepaRG_BCL2L11: Life Technologies and Expression Analysis (LTEA) Assay for Bcl-2 (BCL2L11) gene using HepaRG (AID 2283473); settings: mRNA level, 48 h; actives raise or lower the signal
In short: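 Differentiated human HepaRG cells were exposed 48 h in serum-free induction medium to eight half-log concentrations up to 100 uM in 0.5% DMSO, in duplicate. BCL2L11 mRNA was quantified by TaqMan qRT-PCR, normalized to ACTB, GAPDH and POLR2A; induction or repression fitted versus DMSO.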

[18] = read-out: Forkhead box O1 (FOXO1), FOXO1 (gene 2308); assay: LTEA_HepaRG_FOXO1: Life Technologies and Expression Analysis (LTEA) Assay for Forkhead box O1 (FOXO1) using HepaRG (AID 2283456); settings: mRNA level, 48 h; actives raise or lower the signal
In short: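 Differentiated human HepaRG cells in serum-free induction medium were exposed in duplicate for 48 h to eight half-log concentrations (top 100 uM, 0.5% DMSO). FOXO1 mRNA was measured by TaqMan qRT-PCR, normalised to ACTB, GAPDH and POLR2A, and fitted bidirectionally against DMSO.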

[19] = read-out: ATP-citrate lyase (ACLY), ACLY (gene 47); assay: LTEA_HepaRG_ACLY: Life Technologies and Expression Analysis (LTEA) Assay for ATP-citrate lyase (ACLY) using HepaRG (AID 2283466); settings: mRNA level, 48 h; actives raise or lower the signal
In short: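 Differentiated human HepaRG cells in serum-free induction medium exposed 48 h, in duplicate, to eight half-log concentrations from 100 uM top in 0.5% DMSO; ACLY mRNA measured by qRT-PCR, normalized to ACTB, GAPDH, POLR2A, fitted bidirectionally versus DMSO.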

[20] = read-out: Forkhead box O3 (FOXO3), FOXO3 (gene 2309); assay: LTEA_HepaRG_FOXO3: Life Technologies and Expression Analysis (LTEA) Assay for Forkhead box O3 (FOXO3) using HepaRG (AID 2283459); settings: mRNA level, 48 h; actives raise or lower the signal
In short: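 Differentiated human HepaRG cells in serum-free induction medium were exposed in duplicate for 48 h to eight half-log concentrations up to 100 uM in 0.5% DMSO. FOXO3 mRNA was quantified by qRT-PCR, normalized to ACTB, GAPDH and POLR2A, with bidirectional fitting versus DMSO.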

Measured: AC50

Broad substrate specificity ATP-binding cassette transporter ABCG2 (Homo sapiens), sequence (Q9UNQ0 whole entry, looked up): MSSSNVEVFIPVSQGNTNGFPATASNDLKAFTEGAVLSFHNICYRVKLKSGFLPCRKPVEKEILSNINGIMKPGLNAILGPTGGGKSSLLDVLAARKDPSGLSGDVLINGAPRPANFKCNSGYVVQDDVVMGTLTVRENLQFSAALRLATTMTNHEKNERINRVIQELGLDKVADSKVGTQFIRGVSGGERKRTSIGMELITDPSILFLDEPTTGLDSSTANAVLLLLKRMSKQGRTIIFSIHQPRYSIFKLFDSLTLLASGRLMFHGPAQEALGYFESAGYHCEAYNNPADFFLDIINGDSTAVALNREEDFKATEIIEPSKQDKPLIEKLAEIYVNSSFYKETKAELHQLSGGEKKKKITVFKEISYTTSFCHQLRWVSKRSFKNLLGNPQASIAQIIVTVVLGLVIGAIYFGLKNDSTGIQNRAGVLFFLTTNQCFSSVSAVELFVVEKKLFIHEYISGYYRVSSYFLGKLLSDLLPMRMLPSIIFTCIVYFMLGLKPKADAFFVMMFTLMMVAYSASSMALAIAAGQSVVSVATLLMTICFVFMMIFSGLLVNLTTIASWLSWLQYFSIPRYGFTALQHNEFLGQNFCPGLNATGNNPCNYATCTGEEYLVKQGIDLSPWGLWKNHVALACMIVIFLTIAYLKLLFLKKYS

N#CC(CCc1ccc(Cl)cc1)(Cn1cncn1)c1ccccc1 (stereo not given)
active: [1] 9.8 µM | [4] 74.7 µM | [7] 12.5 µM | [8] 72.3 µM | [9] 50 µM | [10] 50 µM | [11] 34.3 µM | [12] 21.9 µM | [14] 68 µM | [16] 15.8 µM
inactive: [2] | [3] | [5] | [6] | [13] | [15] | [17]

CCOc1cc(Oc2ccc(C(F)(F)F)cc2Cl)ccc1[N+](=O)[O-]
active: [1] 9.84 µM | [8] 19.1 µM | [10] 9.39 µM | [11] 50 µM | [12] 40.3 µM | [16] 39.1 µM
not listed: [3] | [20]
inactive: all other assays above

CCOP(=S)(OCC)SCn1c(=O)oc2cc(Cl)ccc21
active: [1] 53.7 µM
not listed: [3] | [18]
inactive: all other assays above

CC1=C(C(=O)Nc2ccccc2)SCCO1
active: [1] 89.9 µM | [2] 50 µM | [20] 50 µM | [6] 50 µM | [8] 50 µM
not listed: [18] | [19]
inactive: all other assays above

CCON=C(CC)C1=C(O)CC(c2c(C)cc(C)cc2C)CC1=O (stereo not given)
active: [5] 50 µM | [9] 50 µM
not listed: [10] | [18] | [19] | [20]
inactive: all other assays above

CNC(=S)S
active: [1] 50 µM
not listed: [3] | [20]
inactive: all other assays above
